Laboratory results taken from PubChem BioAssay (NCI).
This is part of a sample that, as a whole, favours compounds with a hit. Of some 83,000 tested, about 20% had one in any assay.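 Method: cells in 96-well plates; compound added at one concentration; 48 h incubation; percent growth measured; values under 10 scored active.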 A number with no mark means an inactive call. Activity calls are given as the source filed them.

Key:
Experiment in all cases: NCI-60 one-dose screen, 48 h (100 = growth as untreated, 0 = no growth, -100 = all killed)
Details in all cases: 10 µM unless noted
[1] = system: DU-145 prostate
[2] = system: K-562 leukemia
[3] = system: MALME-3M melanoma
[4] = system: MDA-MB-231 breast
[5] = system: RXF 393 renal
[6] = system: SF-268 CNS
[7] = system: SF-295 CNS
[8] = system: SF-539 CNS
[9] = system: UACC-257 melanoma
[10] = system: M14 melanoma
[11] = system: HCT-15 colon
[12] = system: SNB-75 CNS
[13] = system: SNB-19 CNS
[14] = system: U251 CNS
[15] = system: PC-3 prostate
[16] = system: SK-MEL-5 melanoma
[17] = system: UACC-62 melanoma
[18] = system: LOX IMVI melanoma
[19] = system: SK-MEL-28 melanoma
[20] = system: HT29 colon

## NS(=O)(=O)c1ccc(CCN2C(=O)/C(=C\c3ccc(Cl)cc3)C=C2c2ccc(Oc3ccccc3)cc2)cc1
[1]
  growth: 89.4%
[2]
  growth: 47.8%
[3]
  growth: 82%
[4]
  growth: 72.9%
[5]
  growth: 70.3%
[6]
  growth: 82.7%
[7]
  growth: 77.3%
[8]
  growth: 97.7%
[9]
  growth: 92.4%
[10]
  growth: 73.7%
[11]
  growth: 64.8%
[12]
  growth: 77.9%
[13]
  growth: 80.3%
[14]
  growth: 74.5%
[15]
  growth: 38.6%
[16]
  growth: 77.4%
[17]
  growth: 68.8%
[18]
  growth: 81%

## O=S(=O)(Nc1cccc2cc(OS(=O)(=O)c3ccccc3)ccc12)c1ccccc1
[1]
  growth: 92%
[2]
  growth: 25.2%
[3]
  growth: 56.2%
[4]
  growth: 76.4%
[5]
  growth: 86.5%
[6]
  growth: 74.2%
[7]
  growth: 59.3%
[8]
  growth: 63.4%
[9]
  growth: 75.6%
[10]
  growth: 40.3%
[11]
  growth: 34.4%
[12]
  growth: 49.6%
[13]
  growth: 78.2%
[14]
  growth: 48.5%
[15]
  growth: 59%
[16]
  growth: 53.4%
[17]
  growth: 61%
[18]
  growth: 55.4%
[19]
  growth: 66.4%

## COc1ccc2c(c1)O/C(=C/c1ccc(OCC(=O)Nc3ccc(S(N)(=O)=O)cc3)cc1)C2=O
[1]
  growth: 101%
[2]
  growth: 85.7%
[3]
  growth: 111%
[4]
  growth: 94.7%
[5]
  growth: 97.2%
[6]
  growth: 94.8%
[7]
  growth: 106%
[8]
  growth: 97.7%
[9]
  growth: 102%
[10]
  growth: 102%
[11]
  growth: 93.7%
[12]
  growth: 89.8%
[13]
  growth: 92.1%
[15]
  growth: 91%
[16]
  growth: 94.3%
[17]
  growth: 88%
[18]
  growth: 101%
[19]
  growth: 108%

## C[C@H]1C=C(C[C@@H](O)CCCCCCCCCC[C@@H](O)[C@H]2CCC(=O)O2)C(=O)O1
[1]
  growth: 112%
[2]
  growth: 83.5%
[3]
  growth: 122%
[4]
  growth: 102%
[5]
  growth: 100%
[6]
  growth: 115%
[7]
  growth: 109%
[8]
  growth: 92.5%
[9]
  growth: 102%
[10]
  growth: 101%
[11]
  growth: 108%
[20]
  growth: 109%
[13]
  growth: 96.7%
[15]
  growth: 89.4%
[16]
  growth: 95.9%
[17]
  growth: 92.2%
[18]
  growth: 90.5%
[19]
  growth: 124%

## COc1cc(/C=C/C(=O)c2c(C)[n+]([O-])c3ccccc3[n+]2[O-])ccc1O
[1]
  growth: 101%
[2]
  growth: 85.2%
[3]
  growth: 103%
[4]
  growth: 81.5%
[5]
  growth: 111%
[6]
  growth: 95.5%
[7]
  growth: 89.3%
[8]
  growth: 100%
[9]
  growth: 98.9%
[10]
  growth: 103%
[11]
  growth: 93.5%
[20]
  growth: 161%
[13]
  growth: 111%
[14]
  growth: 90.8%
[15]
  growth: 90.6%
[16]
  growth: 81.6%
[17]
  growth: 110%
[18]
  growth: 92.6%
[19]
  growth: 117%

## COc1ccc2c(c1)OC(N)=C(C#N)C2c1ccc(F)c(F)c1 (stereo unspecified)
[1]
  growth: 30.4%
[2]
  growth: 9.04% (active)
[3]
  growth: 78.4%
[4]
  growth: 44.5%
[5]
  growth: -9.6% (active)
[6]
  growth: 56.7%
[7]
  growth: 23.1%
[8]
  growth: 14.6%
[9]
  growth: 73%
[10]
  growth: 18.8%
[11]
  growth: 29.6%
[12]
  growth: 9.47% (active)
[13]
  growth: 28.7%
[14]
  growth: 31%
[15]
  growth: 24.2%
[16]
  growth: 24.2%
[17]
  growth: 38.1%
[18]
  growth: 54.2%
[19]
  growth: 68.2%

## N#CC(C#N)=C(C#N)c1c[nH]c2ccccc12
[1]
  growth: 88%
[2]
  growth: 91.3%
[3]
  growth: 86.1%
[4]
  growth: 84.8%
[5]
  growth: 88.2%
[6]
  growth: 90.7%
[7]
  growth: 103%
[8]
  growth: 80.4%
[9]
  growth: 85.2%
[10]
  growth: 79.7%
[11]
  growth: 73.3%
[12]
  growth: 79.6%
[13]
  growth: 92.9%
[14]
  growth: 86.3%
[15]
  growth: 73.1%
[16]
  growth: 92.8%
[17]
  growth: 82.9%
[18]
  growth: 82.3%
[19]
  growth: 108%

## O=C1OC(c2ccc(-c3ccccc3)cc2)=C/C1=C/C=C/c1ccccc1
[1]
  growth: 111%
[2]
  growth: 96%
[3]
  growth: 104%
[4]
  growth: 105%
[6]
  growth: 90.5%
[7]
  growth: 65.6%
[8]
  growth: 105%
[9]
  growth: -13.8% (active)
[10]
  growth: 112%
[11]
  growth: 109%
[12]
  growth: 92.4%
[13]
  growth: 99.1%
[14]
  growth: 100%
[16]
  growth: 106%
[17]
  growth: 96.8%
[18]
  growth: 99.3%
[19]
  growth: 103%

## CC1(C)N=C(N)N=C(N)N1c1ccc(OCC(=O)Nc2ccccc2)c(Cl)c1
[1]
  growth: 39.1%
[2]
  growth: 18.5%
[3]
  growth: 55.1%
[4]
  growth: 68.9%
[6]
  growth: 28%
[7]
  growth: 23.5%
[8]
  growth: 23.8%
[9]
  growth: -3.5% (active)
[10]
  growth: 25.7%
[11]
  growth: 96.7%
[20]
  growth: 17.6%
[12]
  growth: 82.3%
[13]
  growth: 49.4%
[14]
  growth: 41%
[15]
  growth: 14.8%
[16]
  growth: 26.6%
[17]
  growth: 18.2%
[18]
  growth: 22.4%
[19]
  growth: 76.3%

## O=C1C(SCCO)=C(SCCO)C(=O)N1c1ccc(-c2ccccc2)cc1
[1]
  growth: 27.1%
[2]
  growth: -0.074% (active)
[3]
  growth: -44.5% (active)
[4]
  growth: 95%
[6]
  growth: 41.1%
[7]
  growth: 103%
[8]
  growth: 104%
[9]
  growth: -5.64% (active)
[10]
  growth: 85.7%
[11]
  growth: -21.6% (active)
[20]
  growth: 70.2%
[12]
  growth: 71.9%
[13]
  growth: 106%
[15]
  growth: 93.3%
[16]
  growth: 103%
[17]
  growth: 62.5%
[18]
  growth: -45% (active)
[19]
  growth: -66.7% (active)

## COc1cc(NC(=O)c2cc(OC)c3ccn(C)c3c2)cc2c1C[C@]1(C)CC[C@@H](O)C(C)(C)[C@H]1O2
[1]
  growth: 71.5%
[2]
  growth: 20.2%
[3]
  growth: 49.9%
[4]
  growth: 57.7%
[6]
  growth: 66.7%
[7]
  growth: -39.6% (active)
[8]
  growth: 20.3%
[9]
  growth: 62.2%
[10]
  growth: 23.7%
[11]
  growth: 58.1%
[20]
  growth: 61.7%
[12]
  growth: 42.2%
[13]
  growth: 72.9%
[14]
  growth: 43.1%
[15]
  growth: 41.7%
[16]
  growth: 42%
[17]
  growth: 53.5%
[18]
  growth: 19.9%
[19]
  growth: 36.9%

## CC1(C)N=C(N)N=C(N)N1c1ccc(F)c(C(F)(F)F)c1
[1]
  growth: 38.5%
[2]
  growth: 16.9%
[3]
  growth: 74.1%
[4]
  growth: 73.5%
[6]
  growth: 23.2%
[7]
  growth: 19.5%
[8]
  growth: 23.2%
[9]
  growth: 25.2%
[10]
  growth: 24%
[11]
  growth: 45.8%
[20]
  growth: 19.3%
[12]
  growth: 59%
[13]
  growth: 44%
[14]
  growth: 47.2%
[15]
  growth: 34.3%
[16]
  growth: 22.8%
[17]
  growth: 24.3%
[18]
  growth: 21.4%
[19]
  growth: 97.8%

## Cc1ccc(-c2cc(-c3nnc(SCC(=O)c4ccccc4)o3)c3ccccc3n2)cc1
[1]
  growth: 95.2%
[2]
  growth: 93.2%
[3]
  growth: 107%
[4]
  growth: 117%
[6]
  growth: 88.9%
[7]
  growth: 99.1%
[8]
  growth: 94.2%
[9]
  growth: 114%
[10]
  growth: 97.2%
[11]
  growth: 96.3%
[20]
  growth: 90.1%
[12]
  growth: 57.1%
[13]
  growth: 101%
[14]
  growth: 98.3%
[15]
  growth: 95.5%
[16]
  growth: 95.3%
[17]
  growth: 90.8%
[18]
  growth: 92.4%
[19]
  growth: 96.6%

## O=C1c2ccccc2C(=O)c2c(NCCN=Cc3c(O)ccc4ccccc34)cccc21
[1]
  growth: 51.7%
[2]
  growth: 77.7%
[3]
  growth: 113%
[4]
  growth: 84.4%
[6]
  growth: 82.3%
[7]
  growth: 65.1%
[8]
  growth: 91.4%
[9]
  growth: -5.35% (active)
[10]
  growth: 65.8%
[11]
  growth: 77%
[20]
  growth: 88%
[12]
  growth: 84%
[13]
  growth: 84.9%
[14]
  growth: 83%
[15]
  growth: 84.5%
[16]
  growth: 86.7%
[17]
  growth: 85.8%
[18]
  growth: 66.7%
[19]
  growth: 117%

## Nc1nc2ccc(CNc3ccc(C(=O)NC(CC(=O)O)C(=O)O)cc3)cc2c(=O)[nH]1 (stereo unspecified)
[1]
  growth: 44.9%
[2]
  growth: 12.2%
[3]
  growth: 71.7%
[4]
  growth: 120%
[6]
  growth: 40.1%
[7]
  growth: 29.8%
[8]
  growth: 38.4%
[9]
  growth: 42.3%
[10]
  growth: 32.8%
[11]
  growth: 39.8%
[12]
  growth: 70.4%
[13]
  growth: 62.6%
[14]
  growth: 49.5%
[15]
  growth: 33.1%
[16]
  growth: 30%
[17]
  growth: 31.6%
[18]
  growth: 19.5%

## COc1ccccc1C(OC(C)=O)OC(C)=O
[1]
  growth: 109%
[2]
  growth: 95.6%
[3]
  growth: 108%
[5]
  growth: 111%
[6]
  growth: 98.8%
[7]
  growth: 96.6%
[8]
  growth: 101%
[9]
  growth: 87.5%
[10]
  growth: 98.3%
[11]
  growth: 103%
[20]
  growth: 88.5%
[12]
  growth: 96.4%
[13]
  growth: 113%
[14]
  growth: 97.3%
[15]
  growth: 102%
[16]
  growth: 101%
[17]
  growth: 102%
[18]
  growth: 92.9%
[19]
  growth: 109%
